The structures appear in SMILES notation. Inconclusive results are not listed. More than one record can exist for a structure, and the calls need not agree. The source made the active and inactive calls. Unless noted, the call rests on the fitted dose curve; in most records, active means well fitted curve in the direction sought with a large enough effect in the repeat runs; inconclusive means weak or mixed curves; inactive means no such curve, though single readings can be large; an effect the other way counts as inactive or inconclusive.
Potency means the concentration at half of the fitted maximal effect.

Chain of Cytochrome P450 2D6 (Homo sapiens) (P10635 whole entry, looked up): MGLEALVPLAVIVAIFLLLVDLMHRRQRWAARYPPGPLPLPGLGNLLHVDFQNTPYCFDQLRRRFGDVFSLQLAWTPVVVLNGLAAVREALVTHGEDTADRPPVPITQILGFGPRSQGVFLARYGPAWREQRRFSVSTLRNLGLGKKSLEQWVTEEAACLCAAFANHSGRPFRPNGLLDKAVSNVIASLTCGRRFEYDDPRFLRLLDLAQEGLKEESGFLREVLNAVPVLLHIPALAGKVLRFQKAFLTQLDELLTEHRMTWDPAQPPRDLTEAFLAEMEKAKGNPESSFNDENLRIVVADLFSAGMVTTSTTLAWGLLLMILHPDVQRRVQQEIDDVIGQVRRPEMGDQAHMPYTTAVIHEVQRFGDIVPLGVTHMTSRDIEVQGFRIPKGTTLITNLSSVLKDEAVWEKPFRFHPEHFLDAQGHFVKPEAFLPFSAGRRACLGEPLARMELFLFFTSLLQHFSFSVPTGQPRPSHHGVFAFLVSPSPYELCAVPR
Chain of Cytochrome P450 2C9 (Homo sapiens) (P11712 whole entry, looked up): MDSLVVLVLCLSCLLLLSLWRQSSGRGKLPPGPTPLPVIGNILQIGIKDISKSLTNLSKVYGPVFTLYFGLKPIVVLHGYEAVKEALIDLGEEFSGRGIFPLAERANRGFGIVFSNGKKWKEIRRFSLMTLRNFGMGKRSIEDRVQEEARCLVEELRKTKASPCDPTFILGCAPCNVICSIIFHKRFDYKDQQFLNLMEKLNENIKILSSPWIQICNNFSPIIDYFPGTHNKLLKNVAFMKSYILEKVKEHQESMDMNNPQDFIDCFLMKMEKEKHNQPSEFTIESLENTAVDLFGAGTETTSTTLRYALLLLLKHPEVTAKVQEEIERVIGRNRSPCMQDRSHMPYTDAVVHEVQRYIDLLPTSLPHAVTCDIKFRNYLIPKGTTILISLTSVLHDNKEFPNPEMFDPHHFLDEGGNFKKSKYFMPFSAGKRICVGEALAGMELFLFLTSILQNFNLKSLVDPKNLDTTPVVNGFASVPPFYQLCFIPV

Test system in one test: not listed separately
As to the kind of experiment: A High-Content qHTS Against Drug Library for the Identification of Small Molecules that Inhibit DYT1 Early Onset Primary Dystonia-Associated Cell Pathology (AID 1645839; calls by dose curve). As to conditions: HEK293 Flp-In EGFP-delE TorsinA, punctate imaging, 48 h; series mostly up to 46.1 µM; % pathology change, negative = correction: at the top concentration. The gist of the method:
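Induced EGFP-delE TorsinA cells are imaged after 48 h of compound treatment. Punctate fusion-protein distribution gives the %pathology value, while nuclei counts flag toxicity. Wild-type EGFP-hTOR1A cells define the normal pattern.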
A general note: In qHTS, concentration-response curves come from the screen itself.
Regarding `CCn1cc(C(=O)O)c(=O)c2cc(F)c(N3CCNC(C)C3)c(F)c21` (stereo unspecified), the “% pathology change, negative = correction” value (shortened to “% pathology change”) is 18.1% (inactive).

Consider `C1COC(NC(C2CC2)C2CC2)=N1`, for which the “% pathology change” value is 27.7% (inactive).

As for `CCCc1nn(C)c2c(=O)[nH]c(-c3cc(S(=O)(=O)N4CCN(C)CC4)ccc3OCC)nc12`, the “% pathology change” value was -7.69% (inactive).

`CC(=O)Oc1ccccc1C(=O)O`: the “% pathology change” value is 3.07% (inactive).

`NC(=O)c1cnccn1`: the “% pathology change” value was -0.231% (inactive).

For `CCCCNc1cc(C(=O)O)cc(S(N)(=O)=O)c1Oc1ccccc1`, the “% pathology change” value is 17.1% (inactive).

On to `OC(CCN1CCCCC1)(c1ccccc1)C1CC2C=CC1C2` (stereo unspecified), for which the “% pathology change” value was -8.52% (inactive).

`Cn1cnc([N+](=O)[O-])c1Sc1ncnc2nc[nH]c12`: the Potency is 35.5 µM (active) and inactive.

In the case of `O=C1CCC(N2C(=O)c3ccccc3C2=O)C(=O)N1` (stereo unspecified), the “% pathology change” value was -1.93% (inactive).

Regarding `CCCC(CCC)C(=O)O`, the “% pathology change” value was 1.72% (inactive).

With `Nc1nc2ccc(OC(F)(F)F)cc2s1`, the “% pathology change” value is 8.21% (inactive).

Consider `O=c1n(CCCN2CCN(c3cccc(Cl)c3)CC2)nc2ccccn12`, for which the “% pathology change” value is -17.2% (inactive).

Consider `Nc1nc2c(ncn2COCCO)c(=O)[nH]1`, for which the “% pathology change” value was 18.2% (inactive).

Consider `Clc1cccc(Cl)c1NC1=NCCN1`, for which the “% pathology change” value was -11% (inactive).

As for `O=C1CCc2cc(OCCCCc3nnnn3C3CCCCC3)ccc2N1`, the “% pathology change” value was 8.12% (inactive).

As to `Cc1oncc1C(=O)Nc1ccc(C(F)(F)F)cc1`, the “% pathology change” value was 4.59% (inactive).

`NNCCc1ccccc1`: the “% pathology change” value is -16.8% (inactive).

For the compound `Oc1ccc(C2CNCCc3c2cc(O)c(O)c3Cl)cc1` (stereo unspecified), the “% pathology change” value is 0.738% (inactive).

`Cc1cn[nH]c1`: the “% pathology change” value was -0.209% (inactive).

With `Cc1ccccc1C(OCCN(C)C)c1ccccc1` (stereo unspecified), the “% pathology change” value was 4.18% (inactive).

With `CCOC(=O)C1=C[C@]2(CC)CCCN3CCc4c(n1c1ccccc41)[C@@H]32`, the “% pathology change” value was 0.942% (inactive).

On to `Cc1[nH]c(=O)c(C#N)cc1-c1ccc2nccn2c1`, for which the “% pathology change” value was 26.8% (inactive).

On to `Cc1[nH]c(=O)c(C#N)cc1-c1ccncc1`, for which the Potency result was “inactive”.

`O=c1[nH]cnc2[nH]ncc12`: the “% pathology change” value was 13.1% (inactive).

Regarding `Nc1ccc(S(=O)(=O)Nc2ccnn2-c2ccccc2)cc1`, the “% pathology change” value was 20% [at 19.1 µM] (inactive).

As for `NC[C@H](O)c1ccc(O)c(O)c1`, the “% pathology change” value was -22.1% (inactive).

In the case of `CC(C)(C)NCC(O)c1ccc(O)c(CO)c1` (stereo unspecified), the “% pathology change” value was 10.3% (inactive).

For the compound `NCCCC(N)(C(=O)O)C(F)F` (stereo unspecified), the “% pathology change” value is 9.83% (inactive).

Take `CC(C)NCC(O)COc1ccc(COCCOC(C)C)cc1` (stereo unspecified): the “% pathology change” value was -1.29% (inactive).

Another test deals with Cytochrome P450 2D6 (Homo sapiens) (UniProt P10635). The test can be described thus: Cytochrome P450 family 2 subfamily D member 6 (CYP2D6) small molecule antagonists: luciferase biochemical (cell-free) qHTS assay (AID 1645840). Further: nearly all actives have a fitted effect of over 55% in size. On activity change, negative = inhibition: on the % scale 0 is the no-effect control and ±100 the full control effect. As to conditions: P450-Glo CYP2D6 enzyme, luciferin luminescence, 1 h; series mostly up to 57.4 µM; activity change, negative = inhibition: at the top concentration. Put shortly:
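P450-Glo CYP2D6 system: proluciferin substrate converted by enzyme to luciferin, read by luminescence proportional to activity. Enzyme-substrate mix with compound 10 min at room temperature, then NADPH regeneration 1 h before detection reagent.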
Take `CCn1cc(C(=O)O)c(=O)c2cc(F)c(N3CCNC(C)C3)c(F)c21` (stereo unspecified): the “activity change, negative = inhibition” value was 7.38% (inactive).

In the case of `CCCc1nn(C)c2c(=O)[nH]c(-c3cc(S(=O)(=O)N4CCN(C)CC4)ccc3OCC)nc12`, the Potency entry is “inactive”.

For the compound `CC(=O)Oc1ccccc1C(=O)O`, the Potency was 15.5 µM (active).

In the case of `NC(=O)c1cnccn1`, the “activity change, negative = inhibition” value is 3.68% (inactive).

Take `OC(CCN1CCCCC1)(c1ccccc1)C1CC2C=CC1C2` (stereo unspecified): the Potency is 1.23 µM (active).

Regarding `Cn1cnc([N+](=O)[O-])c1Sc1ncnc2nc[nH]c12`, the Potency entry was “inactive”.

With `O=C1CCC(N2C(=O)c3ccccc3C2=O)C(=O)N1` (stereo unspecified), the Potency is 15.5 µM (active).

Consider `CCCC(CCC)C(=O)O`, for which the Potency result is “inactive”.

With `Nc1nc2c(ncn2COCCO)c(=O)[nH]1`, the “activity change, negative = inhibition” value was -1% (inactive).

`CCc1cncnc1N1CCN(Cc2nc3ccc(C(F)(F)F)cc3[nH]2)CC1`: the Potency was 0.107 µM (active).

With `O=C1CCc2cc(OCCCCc3nnnn3C3CCCCC3)ccc2N1`, the “activity change, negative = inhibition” value was 5.54% (inactive).

For `NNCCc1ccccc1`, the Potency is 5.49 µM (active).

As to `CCOC(=O)C1=C[C@]2(CC)CCCN3CCc4c(n1c1ccccc41)[C@@H]32`, the Potency is 4.9 µM (active).

With `Cc1[nH]c(=O)c(C#N)cc1-c1ccc2nccn2c1`, the “activity change, negative = inhibition” value was 8.97% (inactive).

For `Cc1[nH]c(=O)c(C#N)cc1-c1ccncc1`, the “activity change, negative = inhibition” value was 2.29% (inactive).

With `O=c1[nH]cnc2[nH]ncc12`, the “activity change, negative = inhibition” value is -0.633% (inactive).

As to `Nc1ccc(S(=O)(=O)Nc2ccnn2-c2ccccc2)cc1`, the “activity change, negative = inhibition” value was -4.58% [at 23.9 µM] (inactive).

Turning to `NC[C@H](O)c1ccc(O)c(O)c1`, the “activity change, negative = inhibition” value is -13.5% (inactive).

Turning to `CC(C)(C)NCC(O)c1ccc(O)c(CO)c1` (stereo unspecified), the “activity change, negative = inhibition” value was 1.93% (inactive).

For the compound `CC(C)NCC(O)COc1ccc(COCCOC(C)C)cc1` (stereo unspecified), the “activity change, negative = inhibition” value was 2.25% (inactive).

The next test concerns the target Cytochrome P450 2C9 (Homo sapiens) (UniProt P11712). The test can be described thus: Cytochrome P450 family 2 subfamily C member 9 (CYP2C9) small molecule antagonists: luciferase biochemical (cell-free) qHTS assay (AID 1645842). Further: nearly all actives have a fitted effect of over 55% in size. On activity change, negative = inhibition: on the % scale 0 is the no-effect control and ±100 the full control effect. Particulars: P450-Glo CYP2C9 enzyme assay, luciferin luminescence; series mostly up to 57.4 µM; activity change, negative = inhibition: at the top concentration. The gist of the method:
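P450-Glo CYP2C9 system: proluciferin substrate with enzyme in mix containing 0.4% BSA, 10 min at room temperature, then NADPH regeneration solution added and incubated 1 h at 37C. Detection reagent stopped reaction; luminescence read after 20 min as RLU.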
Turning to `CCn1cc(C(=O)O)c(=O)c2cc(F)c(N3CCNC(C)C3)c(F)c21` (stereo unspecified), the “activity change, negative = inhibition” value was 4.51% (inactive).

For the compound `C1COC(NC(C2CC2)C2CC2)=N1`, the “activity change, negative = inhibition” value was 8.02% (inactive).

With `CCCc1nn(C)c2c(=O)[nH]c(-c3cc(S(=O)(=O)N4CCN(C)CC4)ccc3OCC)nc12`, the Potency was 13.5 µM (active).

Turning to `CC(=O)Oc1ccccc1C(=O)O`, the “activity change, negative = inhibition” value was -0.403% (inactive).

With `NC(=O)c1cnccn1`, the “activity change, negative = inhibition” value is 13.9% (inactive).

Consider `OC(CCN1CCCCC1)(c1ccccc1)C1CC2C=CC1C2` (stereo unspecified), for which the “activity change, negative = inhibition” value was -6.29% (inactive).

Regarding `Cn1cnc([N+](=O)[O-])c1Sc1ncnc2nc[nH]c12`, the Potency entry was “inactive”.

Consider `O=C1CCC(N2C(=O)c3ccccc3C2=O)C(=O)N1` (stereo unspecified), for which the “activity change, negative = inhibition” value was 0.579% (inactive).

`CCCC(CCC)C(=O)O`: the Potency result was “inactive”.

Take `O=c1n(CCCN2CCN(c3cccc(Cl)c3)CC2)nc2ccccn12`: the “activity change, negative = inhibition” value is 1.23% (inactive).

`Nc1nc2c(ncn2COCCO)c(=O)[nH]1`: the “activity change, negative = inhibition” value is 5.12% (inactive).

On to `Clc1cccc(Cl)c1NC1=NCCN1`, for which the “activity change, negative = inhibition” value is 11.7% (inactive).

Consider `CCc1cncnc1N1CCN(Cc2nc3ccc(C(F)(F)F)cc3[nH]2)CC1`, for which the Potency was 0.477 µM (active).

Turning to `O=C1CCc2cc(OCCCCc3nnnn3C3CCCCC3)ccc2N1`, the Potency was 6.17 µM (active).

Regarding `Cc1oncc1C(=O)Nc1ccc(C(F)(F)F)cc1`, the Potency is 13.8 µM (active).

Consider `Oc1ccc(C2CNCCc3c2cc(O)c(O)c3Cl)cc1` (stereo unspecified), for which the “activity change, negative = inhibition” value was -19.2% (inactive).

Consider `Cc1ccccc1C(OCCN(C)C)c1ccccc1` (stereo unspecified), for which the “activity change, negative = inhibition” value is 4.75% (inactive).

In the case of `Cc1[nH]c(=O)c(C#N)cc1-c1ccc2nccn2c1`, the “activity change, negative = inhibition” value was 2.4% (inactive).

Take `Cc1[nH]c(=O)c(C#N)cc1-c1ccncc1`: the Potency is 29.9 µM (active).

As to `O=c1[nH]cnc2[nH]ncc12`, the “activity change, negative = inhibition” value is 3.12% (inactive).

With `CC(C)(C)NCC(O)c1ccc(O)c(CO)c1` (stereo unspecified), the “activity change, negative = inhibition” value is -8.44% (inactive).

Take `CC(C)NCC(O)COc1ccc(COCCOC(C)C)cc1` (stereo unspecified): the “activity change, negative = inhibition” value was 8.84% (inactive).

Values taken from PubChem BioAssay (NCATS).
